Measurements published in PMC7826789 (International Journal of Molecular Sciences, 2021).

Legend:
Conditions in all cases: Compound Concentration (nM):1000
CSNK2A2 = system: CSNK2A2
CTK = system: T1, CTK
T1 construct: gene MATK

DAPK1 = system: DAPK1
DAPK2 = system: DAPK2
DAPK3 = system: DAPK3
DCAMKL1 = system: T2, DCAMKL1
T2 construct: gene DCLK1

DCAMKL2 = system: T3, DCAMKL2
T3 construct: gene DCLK2

DCAMKL3 = system: T4, DCAMKL3
T4 construct: gene DCLK3

DDR1 = system: DDR1
DDR2 = system: DDR2
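Also: KINOMEscan scanMAX binding as percent activity remaining versus control; lower means stronger binding.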

| Compound | Percent Control (CSNK2A2) | Percent Control (CTK) | Percent Control (DAPK1) | Percent Control (DAPK2) | Percent Control (DAPK3) | Percent Control (DCAMKL1) | Percent Control (DCAMKL2) | Percent Control (DCAMKL3) | Percent Control (DDR1) | Percent Control (DDR2) |
| --- | --- | --- | --- | --- | --- | --- | --- | --- | --- | --- |
| CCS(=O)(=O)c1ccc(OC)c(Nc2ncc(-c3cccc(OC)c3)o2)c1 [GW580509X] | 4.4% | 100% | 100% | 90% | 100% | 81% | 100% | 100% | 59% | 100% |
| COc1cc2ncnc(Nc3ccc4c(cnn4Cc4ccccc4)c3)c2cc1OC.Cl [GW282449A] | 100% | 84% | 100% | 100% | 100% | 100% | 100% | 100% | 91% | 100% |
| CC1=C(C(=O)Nc2ccc3[nH]ncc3c2)C(c2ccc3ccccc3c2)CC(=O)N1 (stereo not shown) [GSK270822A] | 80% | 54% | 95% | 100% | 100% | 90% | 74% | 94% | 79% | 90% |
| Cl.c1ccc(Cc2nc3ccc(Nc4ncnc5ccccc45)cc3[nH]2)cc1 [GR269666A] | 100% | 100% | 100% | 99% | 96% | 90% | 100% | 100% | 100% | 100% |
| C/C(Nc1ccc(S(N)(=O)=O)cc1)=C1/C(=O)Nc2ccccc21 [GW335962X] | 21% | 84% | 94% | 93% | 96% | 80% | 80% | 100% | 95% | 100% |
| NS(=O)(=O)c1ccc(N/N=C2\C(=O)Nc3ccc(-c4cnco4)cc32)cc1 [GW276655] | 7% | 78% | 60% | 70% | 56% | 78% | 87% | 100% | 100% | 100% |
| Cc1cc(O)cc(C)c1/C=C/c1cncc(C(N)=O)c1 [GW435821X] | 78% | 98% | 100% | 100% | 100% | 87% | 100% | 100% | 40% | 74% |
| CC(C)COC(=O)c1ccc2c(c1)/C(=C/Nc1ccc(S(N)(=O)=O)cc1)C(=O)N2 [GW416981X] | 1.5% | 100% | 24% | 9.4% | 9.8% | 38% | 100% | 4.6% | 100% | 100% |
| CCn1c(-c2nonc2N)nc2c(C#CC(C)(C)O)nc(OCCNC)cc21.Cl [GSK949675] | 97% | 100% | 100% | 100% | 100% | 100% | 100% | 66% | 100% | 100% |
| COc1cc2ncn(-c3cc(O[C@H](C)c4ccccc4Cl)c(C(N)=O)s3)c2cc1OC [GSK237701A] | 34% | 78% | 55% | 81% | 79% | 77% | 100% | 100% | 100% | 74% |
| COc1ccccc1-c1cc(/C=C2\C(=O)Nc3ncc(Br)cc32)cc(Br)c1O [GW442130X] | 72% | 99% | 100% | 88% | 88% | 100% | 100% | 89% | 92% | 100% |
| O=C(Nc1n[nH]c2nc(-c3ccc(O)cc3)c(Br)cc12)C1CC1 [SB-725317] | 85% | 100% | 55% | 34% | 34% | 89% | 100% | 3.5% | 98% | 100% |
| CCS(=O)(=O)c1ccc(OC)c(Nc2ncc(-c3cccc(F)c3)o2)c1 [GW621970X] | 1.4% | 100% | 100% | 100% | 100% | 100% | 98% | 100% | 55% | 100% |
| Cl.O=C(Nc1ccc(Oc2ccc3[nH]c(NC(=O)c4ccco4)nc3c2)cc1)Nc1cc(C(F)(F)F)ccc1F [GW683134A] | 91% | 100% | 100% | 83% | 89% | 87% | 100% | 82% | 0% | 5.1% |
| COc1ccc(COc2ccc(Cc3cnc(N)nc3N)cc2OC)cc1 [GW632580X] | 70% | 94% | 94% | 91% | 91% | 94% | 78% | 100% | 78% | 100% |
| CN(C)c1cc2c(Nc3ccc4c(cnn4Cc4ccccc4)c3)ncnc2cn1 [GW282974X] | 65% | 100% | 100% | 91% | 100% | 85% | 100% | 100% | 66% | 100% |
| Cl.O=S1CCN(Cc2ccc(-c3ccc4ncnc(Nc5ccc(OCc6ccccc6)c(F)c5)c4c3)o2)CC1 [GW576924A] | 100% | 100% | 100% | 100% | 100% | 89% | 100% | 100% | 100% | 100% |
| COc1ccc2cc(-c3c(-c4ccncc4)nc(-c4ccc(S(C)(=O)=O)cc4C)n3C)ccc2c1 [SB-633825] | 79% | 62% | 96% | 88% | 82% | 71% | 85% | 89% | 2% | 58% |
| CCc1ccc(Oc2nccc(-c3c(-c4ccc(F)cc4)ncn3C3CCNCC3)n2)cc1 [SB-242719] | 69% | 89% | 92% | 74% | 69% | 77% | 81% | 100% | 73% | 94% |
| NS(=O)(=O)c1ccc(Nc2ncc(-c3ccccc3)o2)cc1 [GW572399X] | 53% | 100% | 100% | 100% | 100% | 83% | 100% | 100% | 100% | 100% |

| Compound | Percent Control (CSNK2A2) | Percent Control (CTK) | Percent Control (DAPK1) | Percent Control (DAPK2) | Percent Control (DAPK3) | Percent Control (DCAMKL1) | Percent Control (DCAMKL2) | Percent Control (DCAMKL3) | Percent Control (DDR1) | Percent Control (DDR2) |
| --- | --- | --- | --- | --- | --- | --- | --- | --- | --- | --- |
| COc1cc(/C=N/Nc2ncnc3[nH]ncc23)ccc1O [GW578748X] | 7.7% | 97% | 78% | 75% | 48% | 68% | 100% | 68% | 100% | 100% |
| NS(=O)(=O)c1ccc(N/N=C2\C(=O)Nc3ccc(C(=O)NCc4ccncc4)cc32)cc1 [GW300657X] | 28% | 97% | 63% | 65% | 51% | 67% | 83% | 72% | 100% | 89% |
| COc1ccc2[nH]c3c4[nH]c5ccc(OC)cc5c4c4c(c3c2c1)C(=O)NC4=O [GW296115X] | 56% | 93% | 22% | 4.9% | 4.8% | 90% | 90% | 19% | 77% | 72% |
| COc1cc(C=NNc2ncnc3c2cnn3-c2ccccc2)ccc1O [GW513184X] | 5.6% | 100% | 100% | 100% | 100% | 90% | 100% | 100% | 100% | 100% |
| C[C@@H](Oc1cc(-n2cnc3ccc(OC4CCN(C)CC4)cc32)sc1C(N)=O)c1ccccc1Cl [GSK579289A] | 8.4% | 100% | 29% | 49% | 28% | 70% | 83% | 89% | 92% | 90% |
| Nc1ncnc2occ(-c3ccc(NC(=O)Nc4cc(C(F)(F)F)ccc4F)cc3)c12 [GW770249X] | 93% | 70% | 100% | 100% | 98% | 78% | 76% | 100% | 0% | 1.3% |
| CN(C)CCNC(=O)Nc1ccc(N(C)c2ccnc(Nc3ccc(CS(C)(=O)=O)cc3)n2)cc1.Cl [GW830900A] | 62% | 86% | 94% | 100% | 100% | 89% | 100% | 100% | 73% | 17% |
| Cl.O=C(Nc1ccc(Oc2ccc3[nH]c(NC(=O)c4ccccc4)nc3c2)cc1)Nc1cc(C(F)(F)F)ccc1F [GW709042A] | 72% | 100% | 100% | 100% | 100% | 92% | 96% | 100% | 0% | 16% |
| COc1cc(C)c(N(C)C(=O)CN(C)C)cc1Nc1nc(Nc2cccc(F)c2C(N)=O)c2cc[nH]c2n1 [GSK2219385] | 81% | 100% | 85% | 73% | 71% | 78% | 100% | 100% | 78% | 100% |
| CC1=C(C(=O)Nc2ccc3[nH]ncc3c2)C(c2ccc(Cl)c(Cl)c2)CC(=O)N1 (stereo not shown) [GSK299115A] | 79% | 62% | 81% | 83% | 81% | 83% | 55% | 45% | 88% | 81% |
| COc1cccc(-n2ncc3c(N/N=C/c4ccncc4)ncnc32)c1 [GW784752X] | 2.9% | 99% | 100% | 94% | 93% | 86% | 100% | 71% | 100% | 100% |
| COc1ccc2c(-c3ccnc(Nc4cccc(OC(F)(F)F)c4)n3)cnn2n1 [GW810372X] | 59% | 100% | 100% | 98% | 100% | 100% | 100% | 100% | 100% | 100% |
| COc1cc(N2CCN(C(C)C)CC2)ccc1Nc1nc(Nc2ccc(F)cc2C(=O)NC[C@@H](O)CO)c2cc[nH]c2n1 [GSK1392956A] | 88% | 95% | 13% | 6.8% | 4.3% | 78% | 100% | 100% | 98% | 100% |
| Cl.O=C(O[C@H]1CN[C@H](C#Cc2cc3ncnc(Nc4ccc5c(cnn5Cc5ccccc5)c4)c3s2)C1)N1CCOCC1 [GSK200398A] | 70% | 89% | 95% | 100% | 100% | 82% | 100% | 100% | 92% | 100% |
| O=C1Nc2ccc(C(=O)c3ccco3)cc2C1=Cc1cc(Cl)c(O)c(Cl)c1 [GW406108X] | 19% | 92% | 22% | 9.2% | 10% | 80% | 94% | 100% | 100% | 93% |
| CN1CCN(C(=O)c2ccc(NC(=O)Nc3ccc(N(C)c4ccnc(Nc5ccc(CS(C)(=O)=O)cc5)n4)cc3)cc2)CC1.Cl [GW830263A] | 63% | 100% | 95% | 100% | 100% | 97% | 79% | 100% | 0% | 0% |
| COC(=O)Nc1nc2ccc(Oc3ccc(NC(=O)Nc4cc(C(F)(F)F)ccc4F)cc3)cc2s1.Cl [GW693917A] | 68% | 91% | 95% | 100% | 100% | 95% | 86% | 100% | 0% | 5.8% |
| NS(=O)(=O)c1ccc(N/N=C2\C(=O)Nc3ccc(C(=O)NCCc4c[nH]cn4)cc32)cc1 [GW300660X] | 1.4% | 100% | 44% | 100% | 15% | 65% | 100% | 100% | 100% | 100% |
| COc1cccc(-c2c[nH]c3c(N/N=C/c4ccncc4)ncnc23)c1 [GW814408X] | 1.5% | 100% | 100% | 100% | 100% | 100% | 100% | 56% | 86% | 60% |
| NS(=O)(=O)c1ccc(N/N=C2\C(=O)Nc3ccc(Cl)cc32)cc1 [GW280670X] | 54% | 100% | 100% | 100% | 100% | 94% | 100% | 100% | 100% | 100% |
